Laboratory results reported in PubChem BioAssay AID2530 (National Center for Advancing Translational Sciences (NCATS), 2010).
Records with an inconclusive call do not appear. Where a call stands in place of a potency, no number is given. Activity calls are given as the source filed them. Calls come from the whole dose curve; as a rule, active = well fitted inhibition curve with a large enough effect; inconclusive = small, poorly fitted or top-dose-only effect; inactive = flat fitted curve, though single readings scatter.

Each molecule was assayed against Luciferin 4-monooxygenase (Photuris pensylvanica) (UniProt Q27757) (assay: Secondary Assay for Luciferase (Kinase-Glo TM) Inhibition Counterscreen). Conditions: Kinase-Glo luciferase enzyme, luminescence; series mostly up to 58.1 µM.
Procedure, shortened: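 Kinase-Glo firefly-type luciferase with 10 uM ATP in 50 mM imidazole pH 7.2, 50 mM KCl, 7 mM MgCl2, 0.01% Tween 20, 0.05% BSA. Luminescence read after 8 min at ambient temperature, normalized to DMSO and 40 uM SIB 1757, then Hill-fitted.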
Potency is the fitted concentration of half-maximal effect.

Row | SMILES | Potency
1 | COc1cccc(OC2=NS(=O)(=O)c3ccccc32)c1 | inactive
2 | COc1cccc(N2C(=O)c3ccccc3C2=O)c1 | inactive
3 | Cc1ccccc1OC1=NS(=O)(=O)c2ccccc21 | inactive
4 | Cc1ccc(NS(=O)(=O)c2ccc3c(c2)CCC(C)(C)O3)cc1C | inactive
5 | O=c1c2ccccc2cnn1-c1nc2ccccc2[nH]1 | 2.59 µM (active)
6 | O=C1CCc2cc(S(=O)(=O)Nc3cccc(Cl)c3)ccc2N1 | inactive
7 | c1c2c(cc3sc(N4CCCCC4)nc13)OCO2 | 10.3 µM (active)
8 | O=C(COC(=O)CCC(=O)c1ccc(F)cc1)Nc1ccc(F)cc1F | inactive
9 | O=C1c2ccccc2C(=O)N1Cc1cccnc1 | inactive
10 | CC(=O)N(C1=C(Cl)C(=O)c2ccccc2C1=O)c1ccc(C(=O)O)cc1 | inactive
11 | CC(=O)Nc1ccc(S(=O)(=O)Nc2ccc(C)c(C)c2)cc1 | inactive
12 | Cc1ccc(C(=O)/C=C/C(=O)c2ccc(C)cc2)cc1 | inactive
13 | C[C@]12CC[C@@H]3c4cc(O)c(O)cc4CC[C@H]3[C@@H]1CC[C@@H]2O | inactive
14 | Cc1ccc(NS(=O)(=O)c2cc3c(cc2F)NC(=O)CC3)cc1C | inactive
15 | O=C(Nc1ccc(N2CCOCC2)cc1)c1cn2ccccc2n1 | 6.51 µM (active)
16 | Cc1ccc(NS(=O)(=O)c2ccc3c(c2)CCCC(=O)N3)cc1C | inactive
17 | Cc1ccc(NC(=O)c2ccc3c(c2)CCC(=O)N3)cc1C | inactive
18 | O=C1c2ccccc2C(=O)N1c1cc(=O)c2ccccc2[nH]1 | inactive
19 | COc1cccc(Cn2ncc3c4sc(S(C)=O)cc4n(C)c3c2=O)c1 (centres undefined) | inactive
20 | O=C1c2ccccc2C(=O)N1c1ccc2ncccc2c1 | inactive

Row | SMILES | Potency
21 | O=C1c2ccccc2C(=O)N1c1ccc(O)cc1 | inactive
22 | O=C1CCc2cc(S(=O)(=O)Nc3ccc4c(c3)OCCO4)ccc2N1 | inactive
23 | COc1ccc(C(=O)N=c2nc3ccccn3s2)cc1 | 5.8 µM (active)
24 | CC(=O)Nc1cccc(S(=O)(=O)Nc2ccc(C)c(C)c2)c1 | inactive
25 | Cc1cc(N2C(=O)c3ccccc3C2=O)n[nH]1 | inactive
26 | Cc1ccc(NS(=O)(=O)c2ccc3c(c2)n(C)c(=O)n3C)cc1C | inactive
27 | COc1ccc(C(=O)C[n+]2ccc(N)c(C)c2C)cc1 | inactive
28 | Cc1ccc(NS(=O)(=O)c2cc3c(cc2-c2cn[nH]c2)NC(=O)CO3)cc1C | inactive
29 | O=C1CCc2cc(S(=O)(=O)Nc3ccc(F)cc3)ccc2N1 | inactive
30 | CC[n+]1c(C)sc2sc3ccccc3c21 | inactive
31 | COc1cccc(NS(=O)(=O)c2ccc3c(c2)CCC(=O)N3)c1 | inactive
32 | O=S(=O)(c1ccc2c(c1)OCCO2)N1CCN(S(=O)(=O)c2c(F)cccc2F)CC1 | inactive
33 | O=C(/C=C/Nc1ccccc1Br)c1ccccn1 | 13 µM (active)
34 | Cc1cc(O)c(-c2cc(O)c(C)cc2O)cc1O | inactive
35 | Oc1ccc(C23CC4CC(CC(C4)C2)C3)cc1O | inactive
36 | O=C1c2ccccc2C(=O)N1c1ccc2ccccc2n1 | inactive
37 | O=C1c2ccccc2C(=O)N1c1cccc2cnccc12 | inactive
38 | O=C1CCc2cc(S(=O)(=O)Nc3ccc4ccccc4c3)ccc2N1 | inactive
39 | Cn1c2cc(S(C)=O)sc2c2cnn(Cc3cccc(O)c3)c(=O)c21 (centres undefined) | inactive
